This note sets out measurements from the supplement of paper PMC7366291.

SMILES strings stand for the structures. Structures can show the parent of a compound that is named as a salt. ± gives the standard deviation.

This assay relates to Danio rerio Tg(wt1b:EGFP) embryo, pronephros. The experiment in a line: glomerular separation, fold change vs DMSO control; higher = glomeruli further apart (abnormal). As to conditions: 25 µM; exposure: 24-48 hpf. An outline of the steps: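 Dechorionated Tg(wt1b:EGFP) zebrafish embryos were treated with 25 μM compound in 0.5% DMSO, in HEPES-buffered E3 with 0.003% PTU, from 24 to 48 hpf at 28.5°C. On maximum projections of dorsal pronephros images, 16 hand-placed reference points in Fiji gave distances and angles, and values more than 2 SD from the feature mean were left out. Results are fold changes over the mean of same-day DMSO-treated embryos.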
In turn, `Cc1onc(-c2ccccc2)c1C(=O)N[C@@H]1C(=O)N2[C@@H]1SC(C)(C)[C@@H]2C(=O)O` [Oxacillin sodium] showed a glomerular separation of 0.779 ± 0.29.
With `Cc1ccccc1C(OCCN(C)C)c1ccccc1` (stereo unspecified) [Orphenadrine hydrochloride] the figure was 0.79 ± 0.21.
`CN[C@@H]1[C@@H](O)[C@@H](O[C@@H]2[C@@H](O)[C@H](O[C@H]3OC(CN)=CC[C@H]3N)[C@@H](N)C[C@H]2N)OC[C@]1(C)O` [Sisomicin sulfate] registered a glomerular separation of 1.23 ± 0.84.
With `O=C(CCCN1CCC(O)(c2ccc(Br)cc2)CC1)c1ccc(F)cc1` [Bromperidol] the figure was 0.878 ± 0.23; with `CCCCC1(COC(=O)CCC(=O)O)C(=O)N(c2ccccc2)N(c2ccccc2)C1=O` [Suxibuzone], 1.48 ± 0.71.
With `Cc1ccsc1/C=C/C1=NCCCN1C` [Morantel tartrate] the figure was 0.982 ± 0.26; with `CN1CCN(c2c(F)cc3c(=O)c(C(=O)O)cn4c3c2SCC4)CC1` [Rufloxacin], 0.835 ± 0.21.
With `Cc1c(NC(=O)c2cccnc2)c(=O)n(-c2ccccc2)n1C` [Nifenazone] the figure was 0.806 ± 0.28; with `COC(=O)N/N=C/c1c[n+]([O-])c2ccccc2[n+]1[O-]` [Carbadox], 1.17 ± 0.61; with `Cc1cc(O)c(C(=O)N[C@@H](C(=O)N[C@@H]2C(=O)N3C(C(=O)O)=C(CSc4nnnn4C)CS[C@H]23)c2ccc(O)cc2)cn1` [Cefpiramide], 1.22 ± 0.39.
`CNCCC=C1c2ccccc2CCc2ccccc21` [Nortriptyline hydrochloride] registered a glomerular separation of 1.04 ± 0.35.
In turn, `NC(=O)OCC(O)COc1ccc(Cl)cc1` (stereo unspecified) [Chlorphensin carbamate] had a glomerular separation of 0.973 ± 0.47.
On to `NS(=O)(=O)c1cc2c(cc1C(F)(F)F)NC(Cc1ccccc1)NS2(=O)=O` (stereo unspecified) [Bendroflumethiazide], for which the glomerular separation turned out to be 1.15 ± 0.68.
The same measure for `Cc1ncc([N+](=O)[O-])n1CCO` [Metronidazole]: 1.1 ± 0.31.
The same measure for `CCOC(=O)C1=C(C)NC(C)=C(C(=O)OCC)C1c1ccccc1/C=C/C(=O)OC(C)(C)C` [Lacidipine]: 6.82 ± 2.2.
The same measure for `CC(=O)OCC(=O)[C@@]12OC(C)(C)O[C@@H]1C[C@H]1[C@@H]3C[C@H](F)C4=CC(=O)C=C[C@]4(C)[C@@]3(F)[C@@H](O)C[C@@]12C` [Fluocinonide]: 1.04 ± 0.63; for `CC(=O)N(CC(O)CO)c1c(I)c(C(=O)NCC(O)CO)c(I)c(C(=O)NCC(O)CO)c1I` (stereo unspecified) [Iohexol]: 1.06 ± 0.38.
For the compound `COc1c2occc2c(OC)c2c(=O)cc(C)oc12` [Khellin], the glomerular separation amounted to 0.835 ± 0.39.
The same measure for `CN1[C@@H]2CC[C@H]1C[C@@H](OC(=O)C(O)c1ccccc1)C2` (mixture of isomers) [Homatropine hydrobromide (R,S)]: 0.957 ± 0.29; for `O=C1C(O)=C([C@H]2CC[C@H](c3ccc(Cl)cc3)CC2)C(=O)c2ccccc21` [Atovaquone]: 1.05 ± 0.35.
As to `Cn1c(=O)c2c(ncn2CCO)n(C)c1=O` [Etofylline], the glomerular separation was 0.926 ± 0.37.
With `CCN1CCCC1CNC(=O)c1cc(S(N)(=O)=O)ccc1OC` (stereo unspecified) [Sulpiride] the figure was 1.08 ± 0.28.
The same measure for `CC[C@]12CCCN3CCc4c(n(c5ccccc45)[C@@](O)(C(=O)OC)C1)[C@@H]32` [Vincamine]: 0.967 ± 0.23.
Compound `CCOc1cc(CC(=O)N[C@@H](CC(C)C)c2ccccc2N2CCCCC2)ccc1C(=O)O` [Repaglinide] had a glomerular separation of 1.44 ± 0.91.
With `CN(C)CCc1c[nH]c2ccc(C[C@H]3COC(=O)N3)cc12` [Zolmitriptan] the figure was 0.75 ± 0.13.
For the compound `CC(=O)Nc1ccc(OCC(O)CNC(C)C)cc1` (stereo unspecified) [Practolol], the glomerular separation is 1.01 ± 0.36.
`Cc1ncc([N+](=O)[O-])n1CC(C)O` (stereo unspecified) [Secnidazole] came in with a glomerular separation of 0.775 ± 0.29.
In turn, `O=C(COc1ccc(Cl)cc1)N1CCN(Cc2ccc3c(c2)OCO3)CC1` [Fipexide hydrochloride] had a glomerular separation of 1.26 ± 0.55.
With `N=C(N)N/N=C/c1c(Cl)cccc1Cl` [Guanabenz acetate] the figure was 1.12 ± 0.47; with `NS(=O)(=O)Cc1noc2ccccc12` [Zonisamide], 0.805 ± 0.15; with `CCC(=O)O[C@@H](O[P@](=O)(CCCCc1ccccc1)CC(=O)N1C[C@H](C2CCCCC2)C[C@H]1C(=O)O)C(C)C` [Fosinopril], 1.05 ± 0.44.
For the compound `Nc1ncnc2c1ncn2[C@@H]1O[C@H](CO)[C@@H](O)[C@@H]1O` [Vidarabine], the glomerular separation was found to be 1.29 ± 0.56.
The same measure for `Cn1c(=O)c2[nH]cnc2n(C)c1=O` [Aminophylline]: 0.664 ± 0.15; for `Cc1nnc(NS(=O)(=O)c2ccc(N)cc2)s1` [Sulfamethizole]: 0.838 ± 0.34.
With `CN(C)CCC=C1c2ccccc2COc2ccccc21` [Doxepin hydrochloride] the figure was 0.925 ± 0.22; with `CN(C)[C@@H]1C(O)=C(C(N)=O)C(=O)[C@@]2(O)C(O)=C3C(=O)c4c(O)cccc4[C@@](C)(O)[C@H]3C[C@@H]12` [Tetracycline hydrochloride], 1.33 ± 0.62.
